Where a name gives a salt, the structure may show the parent alone.
test system: WPMY1-TUBA1B-RELA; test: lowest phenotypically active concentration; higher = less potent; settings: treatment time: 24 h
Procedure, shortened: (§1)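 Two criteria together defined phenotypic activity: deviation and reproducibility. Deviation meant ≥3 of 4 wells beyond the 95th percentile of Euclidean distances in solvent control wells, and reproducibility meant a median replicate Pearson correlation above the 95th percentile of non-replicates. Wells had been treated for 24 h at 0.3, 1, 3 or 9 µM in fifteen gene-edited A549, HepG2 and WPMY1 reporter lines before live imaging.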

SMILES | lowest phenotypically active concentration [µM]
CC/C(=C(\CC)c1ccc(O)c(CN(CC)CC)c1)c1ccc(O)c(CN(CC)CC)c1 | 9
COc1ccc(CCNCc2ccc(OCc3ccc(Cl)nc3)c(OC)c2)cc1OC [SBE 13 hydrochloride] | 9
Cc1noc(C)c1Cn1cc(C#N)c2cc(Oc3ccc(NC(=O)[C@@H]4CCCN4)cc3)ccc21 | 9
COc1c(C=O)c(O)cc2c1C(=O)c1ccccc1C2=O [Damnacanthal] | 9
CC(C)OC(=O)c1cc2c(OCC(O)CNC(C)(C)C)cccc2[nH]1 (centres undefined) | 9
COc1ccccc1OCCNCC(O)COc1cccc2[nH]c3ccccc3c12 (centres undefined) [Carvedilol] | 9
O=S(=O)(c1cccc2cnccc12)N1CCCNCC1 [fasudil] | 9
CSc1ccc2c(c1)N(CCC1CCCCN1C)c1ccccc1S2 (centres undefined) [thioridazine] | 9
O=C(O)[C@@H]1[C@H]2C[C@H]3c4[nH]c5ccccc5c4CCN3C[C@@H]2CC[C@@H]1O [Yohimbinic acid monohydrate] | 9
COc1cc(N2CCC(N)CC2)ccc1Nc1ncc(Cl)c(-c2c[nH]c3ccccc23)n1 | 1
Cc1noc(C)c1-c1ccc2c(c1)nc(CCc1ccc(OCCCN(C)C)cc1)n2CCN1CCOCC1 | 9
Cc1cc(Nc2ccc(NC(=O)c3ccc(Nc4ccnc5ccccc45)cc3)cc2)nc(N)n1 | 3
Cc1ccc(NC2=CC(=O)c3sc(C)nc3C2=O)cc1 [Ryuvidine] | 1
O=C(O)C[C@H](O)C[C@H](O)/C=C/c1c(C2CC2)nc2ccccc2c1-c1ccc(F)cc1 [Pitavastatin calcium] | 1
CN1[C@@H]2CC[C@H]1C[C@@H](OC(c1ccccc1)c1ccccc1)C2 [benztropine] | 9
NS(=O)(=O)c1nn2cc(-c3ccccc3)nc2s1 | 9

test system: A549-ACTB-RAB5A; test: phenotypically active (imaging signature differs from DMSO and reproducible) at any of 0.3-9 uM (binary (1 = active, 0 = inactive)); higher = active; settings: treatment time: 24 h
Procedure, shortened: as §1

SMILES | phenotypically active
CC/C(=C(\CC)c1ccc(O)c(CN(CC)CC)c1)c1ccc(O)c(CN(CC)CC)c1 | 1 (active)
CNCCC(Oc1ccc(C(F)(F)F)cc1)c1ccccc1 (centres undefined) [fluoxetine] | 1 (active)
Cn1cc(C2=C(c3ccc(Cl)cc3Cl)C(=O)NC2=O)c2ccccc21 | 1 (active)
CC(C)COCC(CN(Cc1ccccc1)c1ccccc1)N1CCCC1 (centres undefined) [bepridil] | 1 (active)
COc1cc(OC)c2cc(-c3ccncc3)cnc2c1 [DMPQ dihydrochloride] | 1 (active)
O=C(NOCC1CC1)c1ccc(F)c(F)c1Nc1ccc(I)cc1Cl | 1 (active)
Cn1cc(CCn2cnc(-c3cnn(C)c3)c2-c2ccc(C#N)cc2)cn1 | 1 (active)
COc1ccc(CCNCc2ccc(OCc3ccc(Cl)nc3)c(OC)c2)cc1OC [SBE 13 hydrochloride] | 1 (active)
O=C(O)Cc1cccc(OCCCN(Cc2cccc(C(F)(F)F)c2Cl)CC(c2ccccc2)c2ccccc2)c1 [GW 3965 hydrochloride] | 1 (active)
N#C/C(=C(/N)Sc1ccc(N)cc1)c1ccccc1C(F)(F)F | 1 (active)
CCOP(=O)(OCC)C(=Cc1cc(C(C)(C)C)c(O)c(C(C)(C)C)c1)P(=O)(OCC)OCC | 1 (active)
O=C([C@H](Cc1cccc(C(F)(F)F)c1)NS(=O)(=O)c1cc(F)c2c(c1)CCNC2)N1CCCC1 [(S)-PFI 2 hydrochloride] | 1 (active)
Cc1noc(C)c1Cn1cc(C#N)c2cc(Oc3ccc(NC(=O)[C@@H]4CCCN4)cc3)ccc21 | 1 (active)
CCCS(=O)(=O)Nc1ccc(F)c(C(=O)c2c[nH]c3ncc(Cl)cc23)c1F | 1 (active)
COc1c(C=O)c(O)cc2c1C(=O)c1ccccc1C2=O [Damnacanthal] | 1 (active)
COc1ccc(CNC(=O)Nc2ncc([N+](=O)[O-])s2)cc1 | 1 (active)
CC(C)(C)c1ccc2cc(C#N)c(C#N)cc2c1 | 1 (active)
C[C@H]1Oc2cc(cnc2N)-c2c(nn(C)c2C#N)CN(C)C(=O)c2ccc(F)cc21 | 1 (active)
CC(C)OC(=O)c1cc2c(OCC(O)CNC(C)(C)C)cccc2[nH]1 (centres undefined) | 1 (active)
COc1ccccc1OCCNCC(O)COc1cccc2[nH]c3ccccc3c12 (centres undefined) [Carvedilol] | 1 (active)
CCCCOc1cc(C(=O)NCCN(CC)CC)c2ccccc2n1 [cinchocaine] | 1 (active)
O=S(=O)(c1cccc2cnccc12)N1CCCNCC1 [fasudil] | 1 (active)
Clc1ccccc1C(c1ccccc1)(c1ccccc1)n1ccnc1 [Clotrimazole] | 1 (active)

— the supplement of paper PMC7411054
